Only some compounds are listed: those with a hit (about 1.4% of all), similar ones and a draw of the others.
12-LOX inh: Primary qHTS assay for inhibitors of human arachidonate 12S-lipoxygenase (ALOX12): Round 2; Polyunsaturated fatty acid lipoxygenase ALOX12 (Homo sapiens), P18054; purified 12hLO, xylenol orange hydroperoxide absorbance; Potency, µM (titrated, usually from 108 µM), inactives show at the highest dose activity change, negative = inhibition, actives largely listed as inhibitors; 1.1% of 580,000 active; AID 1671190, 2021; also: potency is read from the fitted curve at half-maximal effect; % is scaled to controls: 0 for no effect and ±100 for the full control effect
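Hydroperoxide product was detected by ferrous iron/xylenol orange as the 573 to 405 nm absorbance ratio. Arachidonic acid at 40 uM (final) was turned over for 30 min at room temperature by 150 nM human 12hLO, pH 7.0 Hepes buffer, after 15 min compound preincubation.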
Akt phos inh: HTS Assay for Inhibitors of Akt Phophorylation: Primary Screen. activity change, % for hits at 50 µM. 0.32% of 360,000 active. Neuro2A IGF-stimulated pAkt S473 HTRF, 20 min; hits give low values. AID 651550, 2012; in the data active = activity change below about -80%; inconclusive = mostly about -51% to -80%; also: % is scaled to controls: 0 for no effect and ±100 for the full control effect
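Neuro2A cells (4,500/well, DMEM with 0.5% FBS) were treated with compound at a single 50 µM final concentration, stimulated with 6 nM IGF for 20 min at 37 °C, and lysed. Phospho-Akt Ser473 was read by HTRF as 665/615 ratio ×10^4.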
PTAP TSG101 blk: qHTS Assay for Iinhibitors of HIV-1 Budding by Blocking the Interaction of PTAP/TSG101; Tumor susceptibility gene 101 protein (Homo sapiens), Q99816; Fluorescence polarization, FITC-PTAP peptide / Tsg101 binding; Potency, µM (doses to about 115 µM), inactives show top-dose activity change, negative = inhibition, most hits filed as inhibitors; 340,000 tested, under 10 active; AID 493005, 2010; active = well fitted inhibition curve with a large enough effect in the main read-out, with a control signal flat, not every such curve was filed as active; inconclusive = small, poorly fitted or top-dose-only effect, or effect the other way, or a change in a side signal; inactive = no such curve, though single readings can be large or run the other way; also: potency is read from the fitted curve at half-maximal effect; % of control where 0% means no effect
Target sequence (Q99816 whole entry, looked up): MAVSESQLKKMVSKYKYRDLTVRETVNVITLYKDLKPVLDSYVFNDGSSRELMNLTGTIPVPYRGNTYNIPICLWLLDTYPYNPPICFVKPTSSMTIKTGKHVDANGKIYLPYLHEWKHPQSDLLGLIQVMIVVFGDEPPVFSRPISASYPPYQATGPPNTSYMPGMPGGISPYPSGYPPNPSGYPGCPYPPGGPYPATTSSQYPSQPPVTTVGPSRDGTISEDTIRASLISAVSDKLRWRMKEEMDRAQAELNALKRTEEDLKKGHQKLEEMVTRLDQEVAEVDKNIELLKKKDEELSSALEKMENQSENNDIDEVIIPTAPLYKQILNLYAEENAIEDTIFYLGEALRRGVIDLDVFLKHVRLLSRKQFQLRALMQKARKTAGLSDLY
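Compounds were pin-transferred onto Tsg101 binding domain (10 uM final) in HEPES pH 7.5 buffer, then FITC-PTAP peptide was added at 50 nM final. After 20 min at RT, polarization reported peptide displacement across a qHTS concentration series.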
Vif-A3F inh: qHTS for Inhibitors of Vif-A3F Interactions: qHTS; HeLa A3F-eYFP + Vif (tagged APOBEC3F with the HIV-1 protein that degrades it), YFP fluorescence increase; Potency, µM (titrated, usually from 46.1 µM), without a hit: top-dose activity, negative = active; 0.2% of 390,000 active; also: potency is read from the fitted curve at half-maximal effect; % of control where 0% means no effect; nearly all actives have a fitted effect of over 65% in size
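HeLa cells stably expressing A3F-eYFP plus Vif, plated and incubated overnight at 37 deg C, then exposed to compounds overnight at 37 deg C. Blocked degradation read as raised yellow fluorescence (Ex 488/Em 500-530).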
Vif-APOBEC3G blk: qHTS for Inhibitors of Vif-A3G Interactions: qHTS | DNA dC->dU-editing enzyme APOBEC-3G (Homo sapiens), Q9HC16 | HeLa A3G-eYFP + Vif (tagged APOBEC3G with the HIV-1 protein that degrades it), YFP fluorescence, overnight | Potency, µM (titrated, usually from 46.1 µM), inactives show at the top dose activity, negative = active, most hits filed as inhibitors | 0.076% of 410,000 active | AID 602310, 2012; also: potency is read from the fitted curve at half-maximal effect; % is scaled to controls: 0 for no effect and ±100 for the full control effect; nearly all actives have a fitted effect of over 60% in size
Target sequence (Q9HC16 whole entry, looked up): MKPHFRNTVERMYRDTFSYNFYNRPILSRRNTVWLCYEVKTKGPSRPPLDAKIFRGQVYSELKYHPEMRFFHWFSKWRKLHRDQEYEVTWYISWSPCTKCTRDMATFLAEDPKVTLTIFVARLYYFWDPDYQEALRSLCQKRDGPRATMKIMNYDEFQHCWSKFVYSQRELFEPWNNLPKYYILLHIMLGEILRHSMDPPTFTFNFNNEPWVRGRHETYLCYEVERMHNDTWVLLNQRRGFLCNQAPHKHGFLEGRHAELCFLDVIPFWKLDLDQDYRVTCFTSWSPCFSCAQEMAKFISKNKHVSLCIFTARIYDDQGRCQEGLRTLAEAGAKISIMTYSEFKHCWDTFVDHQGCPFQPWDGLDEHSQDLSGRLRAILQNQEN
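Read-out is eYFP fluorescence (Ex 488/Em 500-530) from Vif-expressing HeLa A3G-eYFP cells; more signal means A3G escaped Vif-mediated degradation. Cells plated overnight, compound pinned in, incubated overnight at 37 deg C.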
ASM inhibitor: Inhibitors of Secretory Acid Sphingomyelinase (S-ASM): qHTS. Sphingomyelin phosphodiesterase (Homo sapiens), P17405. AID 504937, 2011. 0.006% of 340,000 active. Potency, µM (top dose mostly 57.5 µM), without a hit: at the highest dose activity change, negative = inhibition, most hits filed as inhibitors. placental ASM, HMU-PC fluorogenic substrate, 60 min; also: potency is read from the fitted curve at half-maximal effect
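Human placenta-derived ASM preincubated with compound 10 min at room temperature, then reacted with 9 uM (final) fluorogenic HMU-PC substrate for 60 min at 37 C. Stop solution raises pH to 10; fluorescence read at Ex 386/Em 447 nm.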
* hit, by the source's call; i = inactive; u = inconclusive; x = no result given; ! = repeats disagree; [ ] = remark or other dose. Unless noted, calls follow the shape of the dose curve; as a rule, active = well fitted curve in the direction sought with a large enough effect; inconclusive = small, poorly fitted or top-dose-only effect, or another doubt; inactive = no such curve, though single readings can be large; an effect the other way counts as inactive or inconclusive.

SMILES	12-LOX inh	Akt phos inh	PTAP TSG101 blk	Vif-A3F inh	Vif-APOBEC3G blk	ASM inhibitor
CCC(=O)Oc1ccc2c(=O)c(Oc3ccccc3Br)c(C)oc2c1	-3%	x	x	x	x	x
CCCN(CC1CC1)C(=O)CCC1CCN(S(=O)(=O)c2ccccc2)CC1	37%	x	x	x	x	x
CS(=O)(=O)Nc1ccc(C2=NN(S(=O)(=O)c3ccccc3)C(c3cccs3)C2)cc1 (stereo unspecified)	4%	i	5%	22µM*	u	-5%
C[C@@H](NC(=O)c1cccnc1)c1onc(-c2ccc(F)cc2)c1C(=O)O	18µM*	x	x	x	x	x
O=C(NC1CCN(c2cc(-c3cccs3)[nH]n2)C1)c1ccccn1 (stereo unspecified)	10%	x	x	x	x	x
O=C1c2cc(O)c(O)cc2OC(c2ccc(O)c(O)c2)C1O (stereo unspecified)	u	i	-2%	5%	-2%	-5%
CC(=O)N1CCN(C(=O)Cn2ccc3cc(Cl)ccc32)CC1	-11%	x	x	x	x	x
Cc1cc(NC2=CC(=O)C(=O)c3ccccc32)no1	40µM*	i	-1%	13%	-14%	-3%
O=C1c2ccccc2NC(c2ccc(-c3ccccc3F)o2)N1O (stereo unspecified)	u	x	-6%	u	-9%	4%
CC[C@@H]1[C@@H](NC(=O)C2(c3ccc(S(C)(=O)=O)cc3)CCC2)[C@@H]2CCO[C@H]12	15%	x	x	x	x	x
Cc1cccc(C(=O)Nc2cccc3cccnc23)c1	11%	i	-2%	-3%	-7%	1%
Cc1[nH]c(=S)sc1Cc1cccc(C(F)(F)F)c1	25µM*	x	x	x	x	x
Cc1c(O)ccc(C(=O)COc2ccc(F)cc2)c1O	0%	-89%*	-1%	-18%	-10%	0%
CCCCCC(=O)N1C[C@@H](O)[C@H](n2cc(-c3ccc(F)cc3)nn2)C[C@@H]1c1ccc(Cl)cc1	10µM*	i	x	-7%	0%	x
CC(=O)NCCc1ncc(C)n1C1CCCCCCC1	90%	x	x	x	x	x
CCN(C(=O)C1CCC1)C1CC1	0%	x	x	x	x	x
CCOC(=O)CSC1=C(C#N)C(c2ccccc2F)C(C(C)=O)=C(C)N1 (stereo unspecified)	0%	x	-8%	-4%	-3%	19%
O=C(O)CN1C(=O)/C(=C\c2cccc(OCc3ccc(Cl)cc3Cl)c2)SC1=S	25µM*	i	-9%	0%	2%	u
Cc1cc([N+](=O)[O-])nn1CCCC(=O)Nc1sc2c(c1C(N)=O)CCCC2	45µM*	i	-1%	-13%	-3%	-5%
CCCSc1ccc(C(=O)CCN(C)C)cc1	32µM*	x	x	x	x	x
CC(NC(=O)c1cc(-c2ccco2)nc2ccccc12)c1ccccc1 (stereo unspecified)	45µM*	x	x	x	x	x
COc1cc(/C=C2\C(=N)N3N=C(S(C)(=O)=O)SC3=NC2=O)ccc1OS(=O)(=O)c1ccc(C)cc1	45µM*	i	-7%	-12%	-1%	u
Cc1ccc2c(=O)c(-c3nc(-c4ccc(Cl)cc4)no3)cn(CC(=O)NCc3ccco3)c2n1	20µM*	x	x	x	x	x
CC[C@@H](NC(=O)[C@@H](Cc1ccccc1)NC(=O)CC[C@H]1O[C@@H](n2ccc(=O)[nH]c2=O)[C@H](O)[C@@H]1O)c1ccccc1	32µM*	i	x	x	1%	x
Nc1nccnc1C(=O)Nc1ccc2ccccc2n1	10µM*	x	x	x	x	x
SMILES	12-LOX inh	Akt phos inh	PTAP TSG101 blk	Vif-A3F inh	Vif-APOBEC3G blk	ASM inhibitor
CC(C)CSc1n[nH]c(=S)s1	22µM*	i	0%	-25%	-1%	3%
Cn1cccc1/C=C1\Cc2ccccc2C1=O	0%	i	1%	-3%	7%	83%
Cc1nc(C(=O)NCc2cccs2)ccc1C#N	-13%	x	x	x	x	x
COc1ccccc1-c1ccccc1CN1CCC(C)(NC(C)=O)C1 (stereo unspecified)	2%[176 µM]	x	x	x	x	x
O=C(Nc1ccc2ncccc2c1)c1ccccc1Cl	45µM*	i	-3%	-4%	1%	-4%
Cc1cccc(NC(=O)c2cc(-c3ccco3)nc3ccccc23)n1	28µM*	i	-9%	-14%	-3%	157%
CCCCn1c(=O)n(CC(O)COc2cc(C)ccc2C)c(=O)c2c1ncn2C1CCCC1 (stereo unspecified)	58%	x	x	x	x	x
N=C(N)c1cccc(C(F)(F)F)c1	14%	x	x	x	x	x
O=C(c1ccc(F)cc1F)N(Cc1ccco1)C1CC1	0%	x	x	x	x	x
O=C(Nc1ccc(Cl)cc1C(F)(F)F)c1ccc(Cl)c(Cl)c1	9%	x	x	x	x	x
Cc1ccccc1-c1nc2ccccc2[nH]1	-1%	-124%*	-6%	-5%	-1%	1%
Cc1ccnc(NC(=S)N2CCN(c3cccc(C(F)(F)F)c3)CC2)c1	22µM*	i	1%	-30%	-1%	2%
CC(C)(C)NC(=O)CSc1nncn1NCc1cccc2ccccc12	271%	-113%*	0%	0%	-3%	4%
O=C(OCC(=O)N1N=C(c2ccc(Cl)cc2)CC1c1ccco1)c1cncc(Br)c1 (stereo unspecified)	7.9µM*	i	0%	1%	-14%	-12%
CN1CCN(C(=O)c2cc(-c3ccccn3)nc3ccccc23)CC1	26%	x	x	x	x	x
CCc1cc(C(=O)COc2ccc(F)cc2)c(O)cc1O	-9%	i	-9%	8%	1%	-1%
COc1ccc(-c2cc(CNc3nc(NC(C)C)nc4cc(-c5ccccc5)sc34)on2)cc1	45µM*	i	x	x	-16%	x
COc1ccc(/C=N/NC(=S)Nc2ccccc2)cc1	50µM*	i	-10%	-9%	0%	0%
CCCCSc1nnc(-c2ccc(NC(C)=O)cc2)n1C	13%	i	-2%	0%	1%	8%
COC(=O)c1ccc(COC(=O)Cc2ccc(Cl)cc2Cl)cc1	-31%	x	x	x	x	x
Cc1cccc(N/N=C/c2ccc(Cl)c(Cl)c2)c1	4µM*	x	x	x	x	x
NS(=O)(=O)Cc1ccc(CNC(=O)c2cccc(F)c2)cc1	-3%	x	x	x	x	x
O=c1cc(CSc2nnnn2-c2ccccc2)[nH]n1-c1ccc(Cl)cc1	40µM*	x	x	x	x	x
